Shown are actives, neighbours in structure and some others; about 19% of the full set was active somewhere.
HT1080 IDH1KD tx = toxicity to HT-1080 IDH1 knockdown cells (counter line); AID 686971; hit rate 2% among 360,000; Potency, µM (series often up to 46.1 µM), for inactives: at the highest dose activity, negative = toxicity, most hits filed as cytotoxic; HT-1080 IDH1 knockdown viability, ATP luminescence, 48 h;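 further: potency means the concentration at half of the fitted maximal effect; 0% = DMSO wells and -100% = cell-free medium wells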
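HT-1080-IDH1KD cells (IDH1 knocked down), 750/well in RPMI with 5% FBS, treated with compound 48 h at 37 degrees C. Viability by CellTiter-Glo luminescence, normalised to DMSO and no-cell wells; concentration-response curves classed.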
TDP1 cell noCPT = qHTS for Inhibitors of human tyrosyl-DNA phosphodiesterase 1 (TDP1): qHTS in cells in absence of CPT; DT40 Tdp1-/- hTDP1 cells, no CPT, ATP luminescence, 48 h; AID 686978, 2013; Potency, µM (series often up to 46.2 µM), for the others: at the top dose activity change, negative = growth inhibition, actives largely listed as inhibitors; hit rate 15% among 420,000; further: potency means the concentration at half of the fitted maximal effect; nearly all actives have a fitted effect of over 55% in size
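No-CPT arm: Tdp1-/-;hTDP1 DT40 cells (400/well) plus compounds, incubated ≥48 hr at 37 °C. Readout CellTiter-Glo luminescence.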
IL1B secr inh = blocks inflammasome-driven IL-1 beta release | activity change, % at 57.5 µM | THP-1 LPS/ATP IL-1B secretion, AlphaLISA, 16 h; hits give low values | AID 743279 | hit rate 4.7% among 360,000; in the data active means activity change below about -50%; inconclusive means mostly about -30% to -49%
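Secreted IL-1B measured by AlphaLISA bead assay after 16 h compound exposure of THP-1 cells; compounds (final up to 57.5 uM) added 1 h before LPS (250 ng/mL) and ATP (1.25 mM) stimulation; lower signal means less secretion.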
HT1080NT lethal = kills 2HG-producing HT-1080-NT fibrosarcoma cells | Potency, µM (doses to about 46.1 µM), for the others: top-dose activity, negative = less viability, usual class: cytotoxic | HT-1080-NT fibrosarcoma viability, CellTiter-Glo ATP luminescence, 48 h | AID 686970 | hit rate 1.6% among 360,000;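 further: NT is the 2HG producing partner of a matched IDH1 knockdown line; potency means the concentration at half of the fitted maximal effect; 0% = DMSO-treated cells and -100% = media-only wells without cells; nearly all actives have a fitted effect of over 55% in size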
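Viability of the 2HG-overproducing fibrosarcoma line after 48 hours of compound exposure at 37 degrees C was determined by luminescence with CellTiter-Glo, and concentration-effect curves were then fitted and categorized.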
TDP1 cell CPT = DT40-hTDP1 cell growth loss with CPT | chicken DT40 Tdp1-/-;hTDP1 cells + 20 nM CPT, ATP luminescence, 48 h | Potency, µM (series often up to 46.2 µM), inactives show at the highest dose activity change, negative = growth inhibition, most hits filed as inhibitors | hit rate 12% among 420,000 | AID 686979; further: potency means the concentration at half of the fitted maximal effect; nearly all actives have a fitted effect of over 55% in size
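Chicken DT40 Tdp1-/- cells complemented with human TDP1, 400 cells/well, exposed to compounds plus 20 nM camptothecin for at least 48 h at 37 C; viability read as ATP content by CellTiter-Glo luminescence.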
* marks the source's active call; other numbers are inactive results. Unless noted, the call rests on the fitted dose curve; in most records, active means well fitted curve in the direction sought with a large enough effect; inconclusive means small, poorly fitted or top-dose-only effect, or another doubt; inactive means no such curve, though single readings can be large; an effect the other way counts as inactive or inconclusive. Unless noted, on the % scale 0 is the no-effect control and ±100 the full control effect.

O=C(NCc1cccnc1)[C@@H]1CC=C[C@@H]2CCN(Cc3ccccc3)C(=O)[C@@H]21 was read as HT1080 IDH1KD tx 8%, TDP1 cell noCPT 1%, IL1B secr inh 21, HT1080NT lethal 16% and TDP1 cell CPT 4%.
Screening CCn1cc(Br)c(C(=O)Nc2ccc(F)cc2F)n1 returned HT1080 IDH1KD tx 19%, TDP1 cell noCPT -9%, IL1B secr inh -11, HT1080NT lethal 14% and TDP1 cell CPT 0%.
`COc1ccc(C(=O)NCCc2cc3c(OC)ccc(OC)c3[nH]c2=O)cc1OC` gave HT1080 IDH1KD tx -26%, TDP1 cell noCPT inconclusive, IL1B secr inh -1, HT1080NT lethal inconclusive and TDP1 cell CPT inconclusive.
For Cc1ccc(CNC(=O)CN2C(=O)CSc3c2c(C)nn3-c2ccccc2)cc1 the results were TDP1 cell noCPT 0% and TDP1 cell CPT -4%.
Screening COc1ccc(NC(=O)COc2ccc(N(C)S(=O)(=O)c3ccc(Cl)cc3)cc2)cc1 returned HT1080 IDH1KD tx -9%, TDP1 cell noCPT inconclusive, IL1B secr inh -52*, HT1080NT lethal -6% and TDP1 cell CPT -11%.
`NC(Cc1ccc(Cl)cc1)c1csc(Nc2cc(NCCCO)ncn2)n1` (configuration not stated) gave HT1080 IDH1KD tx inconclusive, TDP1 cell noCPT 15µM*, IL1B secr inh -60*, HT1080NT lethal inconclusive and TDP1 cell CPT inconclusive.
Screening O=C1NC(=O)C2(COC(c3cccc([N+](=O)[O-])c3)OC2)S1 (configuration not stated) returned HT1080 IDH1KD tx 3%, TDP1 cell noCPT 1%, IL1B secr inh 0, HT1080NT lethal 1% and TDP1 cell CPT -1%.
For Clc1ccc(SCCOCCN2CCCCC2)cc1 the results were HT1080 IDH1KD tx -25%, TDP1 cell noCPT 16µM*, IL1B secr inh 0, HT1080NT lethal -25% and TDP1 cell CPT inconclusive.
`CCC(C(=O)NC1CCCC1)N(Cc1ccccc1Cl)C(=O)c1snc(C(N)=O)c1N` (configuration not stated) gave HT1080 IDH1KD tx -2%, TDP1 cell noCPT 13µM*, IL1B secr inh -1, HT1080NT lethal -10% and TDP1 cell CPT -5%.
`COc1ccc(NC(=O)CN(C)S(=O)(=O)c2ccc3nc(C)sc3c2)cc1Cl` gave TDP1 cell noCPT 8.2µM* and TDP1 cell CPT 23µM*.
`CC(OC(=O)C1CC1)C(=O)Nc1ccc([N+](=O)[O-])cc1Cl` (configuration not stated) gave HT1080 IDH1KD tx 8%, TDP1 cell noCPT 4%, IL1B secr inh -2, HT1080NT lethal 13% and TDP1 cell CPT -4%.
Cc1cccc(C)c1-n1ncc(C(=O)NCCN2CCOCC2)c1C1CCN(C(=O)OC(C)(C)C)CC1 was read as TDP1 cell noCPT -9% and TDP1 cell CPT -30%.
Screening COc1cc(/C(C)=N\NC(N)=S)cc(OC)c1OC returned HT1080 IDH1KD tx 18%, TDP1 cell noCPT 5%, IL1B secr inh 2, HT1080NT lethal 2% and TDP1 cell CPT -6%.
Screening Cc1ccc(S(=O)(=O)N(C)c2ccc(OCC(=O)Nc3ccc(S(C)(=O)=O)cc3)cc2)cc1 returned HT1080 IDH1KD tx -1%, TDP1 cell noCPT 16µM*, IL1B secr inh -5, HT1080NT lethal -1% and TDP1 cell CPT 18µM*.
CCOc1ccc(NC(=O)c2ccc(F)c(S(=O)(=O)N(CC)Cc3ccccc3)c2)cc1 was read as TDP1 cell noCPT 21µM* and TDP1 cell CPT 15µM*.
`COc1ccc(C(=O)Oc2ccc(C(=S)N3CCOCC3)cc2)cc1` gave HT1080 IDH1KD tx 7%, TDP1 cell noCPT inconclusive, IL1B secr inh 27, HT1080NT lethal inconclusive and TDP1 cell CPT inconclusive.
`O=C(CSc1nnc(CN2CCCCC2)n1-c1ccccc1)c1ccc2c(c1)OCO2` gave HT1080 IDH1KD tx -1%, TDP1 cell noCPT 21µM*, IL1B secr inh -7, HT1080NT lethal -9% and TDP1 cell CPT inconclusive.
COc1ccc(NCc2cccn2-c2nnc(N3CCOCC3)s2)c(OC)c1 was read as TDP1 cell noCPT -22% and TDP1 cell CPT -26%.
Screening c1ccc(-c2nc(-c3cccs3)[nH]c2-c2ccccc2)cc1 returned HT1080 IDH1KD tx -29%, TDP1 cell noCPT inconclusive, IL1B secr inh -3, HT1080NT lethal 2% and TDP1 cell CPT inconclusive.
CN1CCN(CCCNC(=O)c2ccc3c(c2)N(Cc2ccccc2)CCS3)CC1 was read as HT1080 IDH1KD tx -4%, TDP1 cell noCPT inconclusive, IL1B secr inh -27, HT1080NT lethal -16% and TDP1 cell CPT 21µM*.
`Cc1onc(-c2ccccc2)c1C(=O)NNC(=O)c1ccccc1Br` gave HT1080 IDH1KD tx 10%, TDP1 cell noCPT 2%, IL1B secr inh -14, HT1080NT lethal 10% and TDP1 cell CPT -6%.
Screening CCc1nnc(NC(=O)c2ccc(S(=O)(=O)N3CCCC(C)C3)cc2)s1 (configuration not stated) returned HT1080 IDH1KD tx 2%, TDP1 cell noCPT -16%, IL1B secr inh 15, HT1080NT lethal 0% and TDP1 cell CPT 7%.
`COc1ccc(Nc2ncc(C#N)c(N)n2)c(OC)c1` gave HT1080 IDH1KD tx 27%, TDP1 cell noCPT -12%, IL1B secr inh 17, HT1080NT lethal inconclusive and TDP1 cell CPT 6%.
For COc1cccc(-c2cc3nc(-c4ccccc4)cc(=O)n3[nH]2)c1 the results were HT1080 IDH1KD tx 1.3µM*, TDP1 cell noCPT 2.6µM*, IL1B secr inh 88, HT1080NT lethal 1.5µM* and TDP1 cell CPT 2.6µM*.
For CCN(CC)c1ccc(N=C2C=CC(=O)C=C2NC(C)=O)cc1 the results were HT1080 IDH1KD tx -18%, TDP1 cell noCPT 2.9µM*, IL1B secr inh -72*, HT1080NT lethal -8% and TDP1 cell CPT 5.2µM*.
For Cc1ccc2nc(-c3ccsc3)c(NC3CCCC3)n2c1 the results were HT1080 IDH1KD tx 5%, TDP1 cell noCPT 13µM*, IL1B secr inh 19, HT1080NT lethal 4% and TDP1 cell CPT 10µM*.
For COc1ccc2c(Cn3cnc4cc([N+](=O)[O-])ccc4c3=O)cc(=O)oc2c1 the results were HT1080 IDH1KD tx 2.6µM*, TDP1 cell noCPT 6.5µM*, IL1B secr inh 1, HT1080NT lethal 3.7µM* and TDP1 cell CPT 5.2µM*.
For O=C(c1ccc(Cl)c(S(=O)(=O)NCc2ccco2)c1)N1CCN(c2ccc(F)cc2)CC1 the results were HT1080 IDH1KD tx -17%, TDP1 cell noCPT 23µM*, IL1B secr inh -2, HT1080NT lethal -15% and TDP1 cell CPT 16µM*.
`CC(C(=O)NC(C)(C)C)n1c(C(c2ccccc2)c2ccccc2)nc2ccccc21` (configuration not stated) gave HT1080 IDH1KD tx inconclusive, TDP1 cell noCPT inconclusive, IL1B secr inh -2, HT1080NT lethal -29% and TDP1 cell CPT inconclusive.
For CCCCN(C)Cc1c(O)ccc2c(-c3ccccc3)cc(=O)oc12 the results were HT1080 IDH1KD tx -21%, TDP1 cell noCPT 15µM*, IL1B secr inh inconclusive, HT1080NT lethal -14% and TDP1 cell CPT inconclusive.
